Test in all cases: PBM binding z-score (relative to random genomic background probes); higher = stronger binding; sequences stand for … in GC…GCGATTGACAGCGTAGAATGAAGG
Assay [1] deals with RARb homodimer (NR concentration 270 nM). The essentials:
(§1)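 Binding z-scores take random background probes as their reference. They come from custom Agilent 4×180K protein-binding microarrays incubated 1 h with ligand-free nuclear receptor dimers, with antibodies against each partner (one per run) detecting binding. Scanned fluorescence was regression-normalized.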

Assay [2] relates to RARg:RXRa (NR concentration 270 nM, RXRa partner concentration 90 nM). An outline of the steps: as §1
For assay [3], the system named is RARg homodimer (NR concentration 270 nM). The essentials:
as §1

Assay [4] has as its system RXRa DBDmut IVT, anti-RXR (DBD mutation: RXRa K156A/R161A, NR concentration 90 nM). The essentials:
as §1

Assay [5] relates to RXRa homodimer (NR concentration 180 nM). The essentials: as §1
For assay [6], the system named is THRa:RXRa (NR concentration 90 nM, RXRa partner concentration 90 nM). An outline of the steps:
as §1

Assay [7] relates to THRa homodimer (NR concentration 90 nM). An outline of the steps:
as §1

For assay [8], the system named is VDR homodimer (NR concentration 270 nM). An outline of the steps: as §1

On to TGAATGAGGTTAAAGATCAGGGGACGTGGCGTCG, for which the PBM binding z-score turned out to be 1.02 in assay [1]; 2.29 in assay [2]; 1.31 in assay [3]; 1.01 in assay [4]; 3.57 in assay [5]; 2.83 in assay [6]. Also, the PBM binding z-score was determined as 0.742 in assay [7] and 0.974 in assay [8].

Take ACTATTAGTTGACACGAGGGCAACCGATAGGTTG: the PBM binding z-score in assay [1] amounted to 1.76; in assay [2], 1.56; in assay [3], 1.34; in assay [4] it was 0.816; in assay [5] it was 1.22; in assay [6] it was 3.07. For the same sequence, the PBM binding z-score in assay [7] turned out to be 0.699; in assay [8], 1.07.

In the case of CGAACTAGGTCATTTACAGGACAGTGAATAGTAA, the PBM binding z-score in assay [1] is 2.66; in assay [2], 4.82; in assay [3] it was 4.09; in assay [4] it was 2.58; in assay [5], 2.38; in assay [6], 2.89. For the same sequence, the values for the PBM binding z-score in assay [7] and in assay [8] were 0.896 and 1.75, respectively.

TGGCCTAGGTCATTCAGGGGCCAGTATAGAAAGC: the PBM binding z-score in assay [1] worked out at 3.18; in assay [2], 6.37; in assay [3] it was 5.07; in assay [4], 1.39; in assay [5], 3.29; in assay [6] it was 3.47. For the same sequence, the PBM binding z-score in assay [7] amounted to 0.314; in assay [8], 1.37.

Take CCTTATGGGTCACGAGGTTATAGCACGACGAGCG: the PBM binding z-score in assay [1] is 3.34; in assay [2], 5.59; in assay [3], 4.86; in assay [4], 1.46; in assay [5] it was 6.1; in assay [6], 3.3. For the same sequence, the PBM binding z-score was determined as 0.63 in assay [7] and 1.1 in assay [8].

Consider TCAGACAGGTGAAGGAAACTCAGGTACGCAGTCG, for which the PBM binding z-score is 0.458 in assay [1]; 0.429 in assay [2]; 0.359 in assay [3]; 1.34 in assay [4]; 0.487 in assay [5]; 0.592 in assay [6]. Further, the values for the PBM binding z-score in assay [7] and in assay [8] were 0.421 and 0.426, respectively.

Take CAGCCTACGTCAGGGCCAGTATAGGAGGAACGTT: the PBM binding z-score in assay [1] was -0.0418; in assay [2], -0.371; in assay [3], -0.021; in assay [4], -0.885; in assay [5] it was -0.169; in assay [6], -0.415. Besides, the PBM binding z-score was -0.292 in assay [7] and -0.285 in assay [8].

On to ACTTTCGGGTCAACGAGGTTATAGCACGCGTATA, for which the PBM binding z-score in assay [1] worked out at 3.85; in assay [2], 5.69; in assay [3], 5.44; in assay [4], 3.12; in assay [5], 6.2; in assay [6], 4.62. Further, the figures for the PBM binding z-score in assay [7] and in assay [8] were 3.51 and 4.05, respectively.

In the case of GCTATTAGTTGAAAGGGCATCCGAATGATTCTCG, the PBM binding z-score in assay [1] came out at 1.52; in assay [2], 1.04; in assay [3], 0.981; in assay [4], 1.01; in assay [5] it was 1.15; in assay [6], 0.356. For the same sequence, the PBM binding z-score was -0.145 in assay [7] and 0.425 in assay [8].

With TAGTCTAGGTCAGATCGGGCCAGTATACGCTATA, the PBM binding z-score is 2.21 in assay [1]; 2.72 in assay [2]; 3.51 in assay [3]; -0.14 in assay [4]; 1.39 in assay [5]; 4.26 in assay [6]. Besides, the PBM binding z-score in assay [7] is 0.664; in assay [8], -0.0113.

As for TCTGCTAGATCAGTTGGTCAGCTAACGAGCTGCC, the PBM binding z-score is -0.799 in assay [1]; -0.667 in assay [2]; -0.644 in assay [3]; -0.256 in assay [4]; -0.419 in assay [5]; -1.77 in assay [6]. In addition, the PBM binding z-score in assay [7] is -1.48; in assay [8], -1.49.

Consider ATATGTAGGTTAGCTCGGGTCATTCAGACTAGGC, for which the PBM binding z-score in assay [1] worked out at 2.89; in assay [2], 2.48; in assay [3], 2.04; in assay [4], 0.986; in assay [5], 3.02; in assay [6], 4.98. Besides, the PBM binding z-score in assay [7] was determined as 2.7; in assay [8], 2.6.

Consider AGCTCTAGGTAAGACTCAGTTCAGTGAAGAACGC, for which the PBM binding z-score in assay [1] was 0.218; in assay [2] it was -0.161; in assay [3], -0.269; in assay [4], 0.149; in assay [5] it was -0.208; in assay [6], 0.465. Moreover, the values for the PBM binding z-score in assay [7] and in assay [8] were 0.312 and 1.14, respectively.

Consider CCTACTGGGCCATTCAGTGGTCATTGATCATATG, for which the PBM binding z-score in assay [1] is 0.199; in assay [2], 0.241; in assay [3] it was 0.159; in assay [4], -0.408; in assay [5], -0.279; in assay [6] it was -0.329. In addition, the PBM binding z-score in assay [7] was -0.878; in assay [8] it was -0.288.

Consider CGTCCAAGGTCAAGGTCAGCGAAAGAGACTCGAA, for which the PBM binding z-score in assay [1] was 5.23; in assay [2], 6.94; in assay [3] it was 7.94; in assay [4], 3.44; in assay [5], 6.74; in assay [6], 4.14. Further, the PBM binding z-score in assay [7] came to 3.58; in assay [8], 3.19.

The values above are taken from the supplement of paper PMC6555819.
